Test results as given in PubChem BioAssay.
Active and inactive are the calls of the source. Unless noted, how the calls were made is not given here.

Columns and labels:
[1] = compound effects on lung adenocarcinoma cell viability – A549, calcein-AM fluorescence, 48 h, basal, profiling panel (AID 1162); conditions: higher = more signal; further: test concentration not given here
[2] = compound effects on differentiated 3T3-L1 adipocyte viability – cell-based, 3T3-L1 adipocytes, calcein-AM fluorescence, 48 h, basal, profiling panel (AID 1163); conditions: 3T3-L1 adipocytes viability, higher = more signal; further: test concentration not given here
[3] = compound effects on hepatocellular carcinoma cell viability – HepG2, calcein-AM fluorescence, 48 h, basal, profiling panel (AID 1164); conditions: higher = more signal; further: test concentration not given here
[4] = compound effects on multiple myeloma cell viability – MM1S, calcein-AM fluorescence, 48 h, basal, profiling panel (AID 1165); conditions: higher = more signal; further: test concentration not given here
[5] = calcein-AM signal in unstimulated myeloma cells – cell-based, calcein-AM fluorescence, 48 h, PK04 Diversity Set, profiling panel (AID 1166); conditions: RPMI8226 myeloma viability, higher = more signal;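 further: cells grown under basal conditions without added stimulus; test concentration not given here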
[6] = JC-1 mitochondrial signal, unstimulated HepG2 cells – cell-based, JC-1 fluorescence, 24 h, 100 nL compound, profiling panel (AID 1167); conditions: HepG2 mitochondrial potential, higher = more signal; further: test concentration not given here
[7] = JC-1 mitochondrial signal, unstimulated adipocytes – cell-based, JC-1 fluorescence, 3T3-L1 adipocytes, 24 h, 100 nL compound, profiling panel (AID 1168); conditions: JC-1 mitochondrial fluorescence, higher = more signal, called active from +8 up or from −8 down; further: test concentration not given here
[8] = JC-1 mitochondrial signal, unstimulated myeloma cells – cell-based, JC-1 fluorescence, RPMI8226, 24 h, 100 nL compound, profiling panel (AID 1169); conditions: JC-1 mitochondrial potential fluorescence, higher = more signal; further: test concentration not given here
[9] = JC-1 mitochondrial signal, unstimulated MM1S myeloma – cell-based, JC-1 fluorescence, 24 h, 100 nL compound, profiling panel (AID 1170); conditions: MM1S mitochondrial potential, higher = more signal; further: test concentration not given here
[10] = resazurin metabolic signal in A549 cells – cell-based, resazurin fluorescence, 24 h, PK04 Diversity Set, profiling panel (AID 1171); conditions: A549 viability, higher = more signal, called active from +8 up or from −8 down; further: test concentration not given here
[11] = resazurin metabolic signal in HepG2 cells – cell-based, resazurin fluorescence, 24 h, PK04 Diversity Set, profiling panel (AID 1172); conditions: HepG2 viability, higher = more signal; further: test concentration not given here
[12] = budding yeast growth changes without added modifier – OD600, strain BY4716, 24 h, basal condition, primary screen (AID 1173); conditions: S. cerevisiae BY4716 growth, OD600, 24 h; higher = more signal, called active from +8 up or from −8 down
[13] = viability profiling in MM1S myeloma cells – cell-based, resazurin fluorescence, basal, 24 h, PK04 Diversity Set, profiling panel (AID 1174); conditions: higher = more signal, called active from +8 up or from −8 down; further: test concentration not given here
[14] = biological target: Dihydroorotate dehydrogenase (quinone), mitochondrial (Plasmodium falciparum (isolate 3D7)) (UniProt Q08210); experiment: inhibition of P. falciparum DHODH – biochemical, C-terminal His tag, absorbance 600 nm, primary screen (AID 1175); conditions: PfDHODH enzyme, DCIP absorbance 600 nm; higher = more signal, called active from +8 up or from −8 down;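 further: recombinant parasite enzyme with a five histidine tag at its C terminus; test concentration not given here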
[15] = inhibition of PAO1 biofilm formation – strain PAO1, LB-PBS medium, absorbance 600 nm, primary screen (AID 1176); further: test concentration not given here; conditions: P. aeruginosa PAO1 growth/biofilm, A600, 12 h; higher = more signal
[16] = growth modulation of vineyard yeast isolate – strain RM11-1a, OD600, basal, 24 h, primary screen (AID 1177);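 further: cultures grown under basal conditions with no added stressor; test concentration not given here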; conditions: S. cerevisiae RM11-1a growth, OD600, 24 h; higher = more signal, called active from +8 up or from −8 down
[17] = growth of efflux-deficient E. coli DRC39 – strain DRC39, OD650, 24 h, E. coli filamentation inducers, primary screen (AID 1178);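 further: growth measured as culture turbidity by optical density at 650 nm; test concentration not given here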; conditions: E. coli DRC39 acrAB, higher = more signal, called active from +8 up or from −8 down
[18] = growth of efflux-deficient E. coli DRC39 – strain DRC39, OD650, 48 h, E. coli filamentation inducers, primary screen (AID 1179);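 further: screen aims at cell division blockers that make cells filament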; conditions: E. coli DRC39 delta-acrAB growth, higher = more signal, called active from +8 up or from −8 down
[19] = viability profiling in RPMI8226 myeloma cells – cell-based, resazurin fluorescence, basal, 24 h, PK04 Diversity Set, profiling panel (AID 1180); conditions: higher = more signal;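 further: RPMI8826 multiple myeloma cell line at 5000 cells per well; test concentration not given here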
[20] = biological target: E3 ubiquitin-protein ligase XIAP (Homo sapiens) (UniProt P98170); experiment: small molecules binding XIAP protein – biophysical, small-molecule microarray, fluorescence 635 nm, primary screen (AID 1181); conditions: higher = more signal;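 further: score merges 667 nm emission and signal to noise over triplicate slides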
Sequence of E3 ubiquitin-protein ligase XIAP (Homo sapiens) (P98170 whole entry, looked up): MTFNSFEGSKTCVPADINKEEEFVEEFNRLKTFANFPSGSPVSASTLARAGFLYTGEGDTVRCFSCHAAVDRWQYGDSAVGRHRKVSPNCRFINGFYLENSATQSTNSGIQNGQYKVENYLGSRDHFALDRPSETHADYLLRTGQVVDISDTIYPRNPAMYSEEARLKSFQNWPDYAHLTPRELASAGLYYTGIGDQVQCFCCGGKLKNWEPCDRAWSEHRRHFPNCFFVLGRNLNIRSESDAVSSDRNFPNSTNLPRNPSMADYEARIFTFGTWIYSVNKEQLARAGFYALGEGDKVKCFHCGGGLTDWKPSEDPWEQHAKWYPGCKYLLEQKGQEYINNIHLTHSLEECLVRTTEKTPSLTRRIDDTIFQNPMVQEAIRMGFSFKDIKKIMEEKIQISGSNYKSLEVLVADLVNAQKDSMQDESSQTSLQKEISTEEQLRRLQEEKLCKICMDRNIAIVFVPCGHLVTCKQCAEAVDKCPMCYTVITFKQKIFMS

Sequence of Dihydroorotate dehydrogenase (quinone), mitochondrial (Plasmodium falciparum (isolate 3D7)) (Q08210 whole entry, looked up): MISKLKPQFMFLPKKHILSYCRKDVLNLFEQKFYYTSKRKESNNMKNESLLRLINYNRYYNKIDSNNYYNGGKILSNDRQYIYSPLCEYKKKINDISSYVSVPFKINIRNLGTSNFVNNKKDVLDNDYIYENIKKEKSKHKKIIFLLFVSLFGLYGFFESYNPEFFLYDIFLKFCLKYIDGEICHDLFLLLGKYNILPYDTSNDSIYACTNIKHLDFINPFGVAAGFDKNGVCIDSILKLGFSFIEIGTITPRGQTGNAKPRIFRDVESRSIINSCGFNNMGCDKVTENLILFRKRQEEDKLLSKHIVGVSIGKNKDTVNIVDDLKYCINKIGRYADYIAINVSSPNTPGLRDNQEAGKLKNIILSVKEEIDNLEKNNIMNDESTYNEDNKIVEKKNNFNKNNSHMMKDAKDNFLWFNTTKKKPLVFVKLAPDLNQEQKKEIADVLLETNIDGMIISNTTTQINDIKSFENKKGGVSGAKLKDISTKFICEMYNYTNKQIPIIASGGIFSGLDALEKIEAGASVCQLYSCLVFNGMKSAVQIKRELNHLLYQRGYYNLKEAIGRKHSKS

Structure (SMILES) | z-score [1] | z-score [2] | z-score [3] | z-score [4] | z-score [5] | z-score [6] | z-score [7] | z-score [8] | z-score [9] | z-score [10] | z-score [11] | z-score [12] | z-score [13] | composite z-score [14] | z-score [15] | z-score [16] | z-score [17] | z-score [18] | z-score [19] | composite z-score [20]
CCN(CC)c1ccc(N2CC=CC34O[C@@H]5C=CCCOC(=O)C5[C@H]3C(=O)N(CCCO)[C@@H]4C2=O)cc1 (stereo not given in full) | -0.0905 | 0.848 | 0.0124 | -0.0503 | -0.402 | 0.723 | 0.673 (inactive) | 0.0131 | 0.744 | -0.209 (inactive) | -0.704 | -1.25 (inactive) | 0.61 (inactive) | -0.429 (inactive) | 0.525 (inactive) | -0.294 (inactive) | 1.21 (inactive) | 0.764 (inactive) | 0.237 | -0.516
COC(=O)[C@@]1(Cc2ccc(OC)cc2)[C@H]2c3cc(C(=O)N(C)C)n(Cc4ccc(OC)c(OC)c4)c3C[C@H]2CN1C(=O)c1ccccc1 | -1.72 | -0.204 | -1.18 | -1.32 | -2.07 | 0.297 | -1.29 (inactive) | -0.605 | -1.11 | -1.35 (inactive) | -0.962 | 2.46 (inactive) | -1.67 (inactive) | 0.697 (inactive) | 0.964 (inactive) | 2.19 (inactive) | -0.558 (inactive) | 0.0309 (inactive) | -2.28 | 0.124
O=C(CS)NCCCCCNC(=O)[C@H]1C[C@H]2C(=O)N[C@@H](Cc3ccccc3)C(=O)N2[C@H]1c1cccc(OCCO)c1 | 0.917 | -0.0063 | 0.585 | 0.898 | -0.156 | 1.3 | -0.0668 (inactive) | -0.736 | -0.256 | 0.363 (inactive) | 0.219 | -0.525 (inactive) | 0.782 (inactive) | 0.761 (inactive) | 0.932 (inactive) | -0.572 (inactive) | 1.94 (inactive) | 1.68 (inactive) | 0.889 | 0.0585
Cc1ccc(S[C@]2(C(=O)NCC(F)(F)F)CC(=O)N(C3Cc4ccccc4C3)[C@@H]2c2ccc(CO)cc2I)cc1 | 0.833 | 0.236 | 0.506 | -2.1 | -3.02 | 0.194 | -0.131 (inactive) | 0.045 | -1.4 | 0.537 (inactive) | 0.788 | -3.18 (inactive) | -2.74 (inactive) | 0.427 (inactive) | 0.0898 (inactive) | -0.391 (inactive) | 0.715 (inactive) | 0.503 (inactive) | -1.32 | 0.0499
COc1ccc([Si](C)(C)[C@H]2[C@H](CCO)O[C@@]3(C(=O)N(Cc4cccc(N5C(=O)c6cccc7cccc5c67)c4)c4ccccc43)[C@@H]2C)cc1 | -1.02 | 0.894 | -3.98 | -2.97 | -4.23 | -0.139 | 1.49 (inactive) | -1.02 | -1.34 | -2.92 (inactive) | -2.42 | 1.18 (inactive) | -4.22 (inactive) | 0.763 (inactive) | 1.51 (inactive) | 4.72 (inactive) | 0.0827 (inactive) | -0.511 (inactive) | -4.88 | 0.224
C=CCNC(=O)[C@H]1[C@@H]2C(=O)O[C@@H](c3ccccc3)[C@@H](c3ccccc3)N2[C@@H](c2ccc(O)cc2)[C@]12C(=O)Nc1ccc(C#Cc3ccc(OC)cc3)cc12 | -1.06 | 0.205 | -1.78 | -2.37 | -4.35 | -0.385 | -0.0338 (inactive) | -1.22 | -0.614 | -0.989 (inactive) | -1.56 | 0.885 (inactive) | -1.57 (inactive) | -27 (active) | 0.971 (inactive) | 1.14 (inactive) | 0.461 (inactive) | 0.0221 (inactive) | -3.24 | -0.0022
C=CCOC(=O)[C@@H]1[C@H]2C(=O)O[C@H](c3ccccc3)[C@H](c3ccccc3)N2[C@H](c2ccc(OCCOC(=O)[C@H]3C[C@H]4C(=O)N[C@@H](CC(C)C)C(=O)N4[C@H]3c3cccc(OCCO)c3)cc2)[C@@]12C(=O)Nc1ccc(I)cc12 | 0.704 | 1.54 | -0.533 | -0.727 | -1.34 | -1.91 | 1.59 (inactive) | -0.946 | -1.2 | -0.304 (inactive) | -0.525 | -0.195 (inactive) | -0.77 (inactive) | 1.64 (inactive) | 3.38 (inactive) | 1.58 (inactive) | -0.111 (inactive) | -1.14 (inactive) | -0.747 | -0.0876
COc1ccc([Si](C)(C)[C@@H]2[C@@H](CCO)O[C@]3(C(=O)N(Cc4cccc(N(C=O)c5ccccc5)c4)c4ccccc43)[C@H]2C)cc1 | -1.54 | 1.72 | -0.854 | -1.12 | -1.68 | 0.719 | -0.0903 (inactive) | -0.881 | 0.0823 | -2.24 (inactive) | -2.41 | 1.27 (inactive) | -3.21 (inactive) | -0.82 (inactive) | -0.0818 (inactive) | 4.68 (inactive) | -0.818 (inactive) | -1.62 (inactive) | -2.73 | 0.0449
NC(=O)NCC#Cc1ccc2c(c1)[C@]1(C(=O)N2)[C@H](C(=O)NC[C@H](O)c2ccccc2)[C@H]2C(=O)O[C@H](c3ccccc3)[C@H](c3ccccc3)N2[C@@H]1c1ccccc1OCCO | -0.321 | 1.02 | -0.252 | 0.325 | -0.636 | -1.64 | 1.34 (inactive) | -0.0808 | -1.01 | 1.02 (inactive) | 0.217 | 0.328 (inactive) | 0.56 (inactive) | 0.833 (inactive) | 1.08 (inactive) | 0.915 (inactive) | 1.01 (inactive) | 0.0227 (inactive) | 0.225 | 0.0864
